Laboratory results: PubChem BioAssay AID743279 (National Center for Advancing Translational Sciences (NCATS), 2014)
In all, about 360,000 compounds went through this assay and about 17,000 (4.7%) were called active. Another 5% or so got no clear call; they are omitted. Rule as the data show it: active = activity change below about -50%; inconclusive = mostly about -30% to -49%; inactive = weaker than that. The list comes from a sample in which actives are over-represented; it also holds similar structures and randomly drawn compounds.

Experiment: qHTS for Inhibitors of Inflammasome Signaling: IL-1-beta AlphaLISA Primary Screen
Details: THP-1 LPS/ATP IL-1B secretion, 16 h; at 57.5 µM, active compounds read low
In short: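 THP-1 cells pretreated 1 hr with compounds (up to 57.5 uM final), then stimulated with LPS (250 ng/mL final) plus ATP (1.25 mM final); secreted IL-1B measured by AlphaLISA after 16 hr, decreased signal indicating inhibition.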
% is scaled to controls: 0 for no effect and ±100 for the full control effect.

Activity change, inactive:
COc1ccc(C(=O)NC(C)Cn2nc(C)cc2C)cc1OC1CCN(C(C)=O)CC1 (configuration not stated) 0%
CN(C)c1ccc(/C=N/NC(=O)C(O)c2ccc(Br)cc2)cc1 (configuration not stated) -3.94%
O=C(NCCc1cccc(F)c1)C1CC(O)CN1C(=O)Nc1ccccc1 (configuration not stated) 22.4%
COc1ccc(-c2nc3ccc(Br)cn3c2Cc2ccc(C)cc2)cc1OC -15.5%
NC1=NOC(=O)C1C1CCCCC1 (configuration not stated) -14.1%
COc1ccc(-c2cc(NC=O)c3ncc(-c4cccc(C(=O)N(C)C)c4)n3c2)c(OC)c1 47.4%
CC1(C)CC(=O)C=C(c2ccc(COC(=O)c3cc(F)cc(F)c3)cc2)C1=O 16.9%
Cc1cc(NC(=O)CCC(=O)N(c2cccc(F)c2)C(C(=O)NC2CCCC2)c2ccncc2)no1 (configuration not stated) 10.2%
CC(C)CCNC(=O)c1cccnc1Sc1ccccc1 -7.52%
O=C(NC1CCCCC1)C1CCC(CNS(=O)(=O)c2ccccc2)CC1 (configuration not stated) -6.12%
O=C(c1ccc(CS(=O)(=O)c2ccccc2)o1)N1CCN(c2ccccc2)CC1 41.8%
Cc1cc(C)cc(OCC(=O)NCc2cc(C)nc3ccccc23)c1 14.8%
CCn1ccnc1CN(C)Cc1nc(-c2ccc3c(c2)OCO3)no1 1.77%
COc1ccc(OC)c(C(=O)NC2CCCc3c2cnn3-c2cc(C)cc(C)c2)c1 (configuration not stated) -20.1%
O=C(NCc1cccnc1)c1cc(C2CCCN(C(=O)C3CCCCC3)C2)on1 (configuration not stated) -24.1%
O=C1NC[C@H](Cc2ccc(O)cc2)N(C[C@H]2CCCN2C[C@H](Cc2ccccc2)N2C[C@H](Cc3ccccc3)N(CCc3ccccc3)C(=O)C2=O)C1=O -12.9%
Fc1ccc(N2N=C(c3cccs3)CC2c2ccco2)c(F)c1 (configuration not stated) 5.22%
OC[C@@H]1CN(Cc2ccncc2)C[C@H](n2cnc3c(N4CCN(c5ccccc5)CC4)ncnc32)O1 3.63%
Cc1ccc(N2C(=O)C(CC(=O)Nc3cccc(F)c3)N(CCc3ccncc3)C2=O)cc1 (configuration not stated) -0.0392%
COc1ccc(NS(=O)(=O)c2cc(NC(=O)CC(=O)c3ccc([N+](=O)[O-])cc3)ccc2C)cc1 -19.6%
CCc1nc2c(=O)[nH]cnc2o1 -0.15%
O=C(Nc1ccc(OCCO)cc1)c1csc([C@H]2C[C@H](O)[C@@H](CO)O2)n1 4.57%
CCOC(=O)c1cc(-c2sc(NC(=O)c3ccccc3)nc2C)n(Cc2ccccc2)n1 -3.85%
Cc1ccccc1C(=O)OC1OC(=O)C(Cl)=C1Nc1ccccc1 (configuration not stated) -17.8%
CCOCCCNc1c(CC)c(C)c(C#N)c2nc3ccccc3n12 -7.67%
Cc1ccc(C)c(NC(CC(=O)c2ccccc2)C(=O)OCC(=O)c2cccs2)c1 (configuration not stated) 7.47%
NC1=NC(=O)S/C1=C\c1ccc(O)cc1 -9.74%
CCCCCc1ccc(-c2cn(Cc3ccc4ccccc4c3)nn2)cc1 -1.04%
O=C(Cc1ccc(Br)cc1)N1CCN(c2ccccn2)CC1 8.64%
CCN(CC)S(=O)(=O)c1cc(C(=O)Nc2cc(S(=O)(=O)N3CCOCC3)ccc2N2CCCC2)ccc1F -10.4%
CNc1cc(-c2c(OC)cccc2OC)ncn1 22.1%
Cc1cc2cc3c(cc2nc1SCC(=O)Nc1c(C)cccc1C)CCC3 13%
CC(=O)c1nn(-c2ccccc2)c(=Nc2ccccc2)cc1C -11%
COc1cc(C(=O)N2CCN(S(=O)(=O)c3ccc(C(C)C)cc3)CC2)ccc1OCC(=O)N1CCOCC1 -21.1%
O=C(Cn1ccc2cc(S(=O)(=O)N3CCCC3)ccc21)NCc1ccccc1 14.2%
CCOc1ccc(-c2ccc(SCC(=O)N3CCOCC3)nn2)cc1 71%
CC1Cc2ccccc2N1S(=O)(=O)c1cccc(C(=O)NCC(c2ccco2)N2CCCC2)c1 (configuration not stated) -6.87%
Cc1ccc(NC(=O)c2cc(-c3ccccc3O)n[nH]2)cc1C -6.84%
NC(=O)Cc1ccc2sc(-c3ccccc3)nc2c1 -14.8%
CC1(C(=O)Nc2cccnc2)Cc2c(-c3ccccc3)ccnc2O1 (configuration not stated) -18%
CN[C@H]1C[C@H]2c3cc(Oc4ccccc4C)ccc3CCN2C(=O)[C@H]1[C@H](C)O -11%
O=C(CCCCCn1c(=S)[nH]c2ccsc2c1=O)NC1CCCCC1 7.06%
Cc1ccc(C(=O)Nc2nc(N)n(-c3ccccc3)n2)cc1 -8.07%
CCCS(=O)(=O)C(=C1Nc2ccccc2N1)S(=O)(=O)CCC 3.44%
Cc1ccc(S(=O)(=O)N2CCN(C(=O)c3cccs3)CC2)cc1 0%

Activity change, active:
O=C1[C@@H](c2ccccc2)[C@@H](c2ccccc2)N1c1cccnc1 -68.8%
Cc1cccc(Oc2c([N+](=O)[O-])c(=O)n(C)c3ccccc23)c1 -101%
Cc1cccc(C2c3[nH]c4ccccc4c3CCN2C(=O)c2cc(-c3cccn3C)n[nH]2)n1 (configuration not stated) -60%
CCCC(O)(CCC)C(=O)NN(C(=O)CCl)c1cccc(C)c1 -219%
O=C1c2ccccc2C(=O)c2c1cccc2N1CCN(CCO)CC1 -59.1%
O=C(NCc1ccccc1)C1=C[C@@H](c2ccc(C(F)(F)F)cc2)C[C@@H](OCc2ccc(CO)cc2)O1 -53.9%
C/C(=C\C(=O)c1ccccc1)Nc1cccc(O)c1 -52.1%
COc1cc([N+](=O)[O-])cc([N+](=O)[O-])c1NC(=O)N1CCOCC1 -92.7%
COc1ccc(-c2cc(C(=O)Nc3ccccc3O)c3ccccc3n2)cc1 -84.2%
O=C(NC1CCN(Cc2ccccc2)CC1)c1ccc(Oc2cc(Cl)cc(Cl)c2)o1 -70.1%
N#Cc1nc(COc2ccc(Cl)cc2)oc1N1CCCC1 -69.8%
COc1ccc(CCNc2nc(-c3cccc(NC(C)=O)c3)cs2)cc1OC -53.6%
